Screening data: PubChem BioAssay, National Center for Advancing Translational Sciences (NCATS)
Sampled rows, rich in hits. Any-hit rate of the full collection: about 4.6%.
Tau FP inhib: qHTS for Inhibitors of Tau Fibril Formation, Fluorescence Polarization. hit rate 0.39% among 280,000. Microtubule-associated protein tau (Homo sapiens), P10636. Potency, µM (doses to about 57.7 µM), for inactives: at the top dose activity, negative = inhibition, hits mostly inhibitors. K18 P301L tau heparin fibrillization, Alexa594 FP, 6 h; further: potency means the concentration at half of the fitted maximal effect; nearly all actives have a fitted effect of over 55% in size
Target sequence (P10636 561-689 P618L limits assumed): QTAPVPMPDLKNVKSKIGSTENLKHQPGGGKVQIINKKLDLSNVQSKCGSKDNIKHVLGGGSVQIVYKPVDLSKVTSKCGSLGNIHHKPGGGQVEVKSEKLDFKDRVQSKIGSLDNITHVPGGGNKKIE
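Human K18 P301L fragment (15 uM unlabeled plus 0.24 uM Alexa 594-labeled) in 100 mM sodium acetate pH 7 with compound, aggregation induced by 20 uM heparin for 6 hr at 37 C. ThT (30 uM) added for 1 hr, then Alexa 594 FP read.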
TRb SRC2 PPI: qHTS for Inhibitors of the Interaction of Thyroid Hormone Receptor and Steroid Receptor Coregulator 2 | hit rate 0.065% among 280,000 | Potency, µM (top dose mostly 106 µM), for inactives: top-dose activity change, negative = inhibition, actives largely listed as inhibitors | Thyroid hormone receptor beta (Homo sapiens), P10828 | AID 1469, 2008 | TRbeta-SRC2 peptide binding, fluorescence polarization; receptor liganded with 1 µM T3;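 further: potency means the concentration at half of the fitted maximal effect; plate controls were bound peptide for no effect and peptide without receptor for full effect; nearly all actives have a fitted effect of over 50% in size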
Target sequence (P10828 whole entry, looked up): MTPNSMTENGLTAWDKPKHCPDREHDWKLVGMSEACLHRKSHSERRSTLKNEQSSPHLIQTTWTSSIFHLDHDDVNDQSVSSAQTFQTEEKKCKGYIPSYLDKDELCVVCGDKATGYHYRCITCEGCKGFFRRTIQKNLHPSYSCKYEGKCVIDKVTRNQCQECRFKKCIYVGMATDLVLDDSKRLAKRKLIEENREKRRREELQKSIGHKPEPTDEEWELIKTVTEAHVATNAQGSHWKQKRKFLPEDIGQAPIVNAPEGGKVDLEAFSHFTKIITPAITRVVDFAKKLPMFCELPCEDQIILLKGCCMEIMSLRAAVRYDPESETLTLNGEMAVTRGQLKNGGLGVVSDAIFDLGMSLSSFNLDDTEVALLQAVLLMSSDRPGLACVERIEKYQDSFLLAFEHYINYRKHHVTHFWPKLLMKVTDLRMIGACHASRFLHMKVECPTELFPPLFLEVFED
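Assay buffer: 20 mM Tris-HCl, 100 mM NaCl, 10% glycerol, 1 mM EDTA, 0.01% NP-40, 1 mM DTT, 1 uM T3, 5% DMSO; TRb LBD 0.6 uM, Texas Red SRC2 20 nM; FP after 5 hr.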
Tau fibril ThT: qHTS for Inhibitors of Tau Fibril Formation, Thioflavin T Binding; Microtubule-associated protein tau (Homo sapiens), P10636; recombinant tau K18 P301L, heparin-induced fibrillization, ThT fluorescence; Potency, µM (doses to about 57.4 µM), inactives show at the top dose activity, negative = inhibition, actives largely listed as inhibitors; hit rate 2.1% among 270,000; AID 1460, 2008; further: potency means the concentration at half of the fitted maximal effect; nearly all actives have a fitted effect of over 55% in size
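Using a mix of unlabeled (15 uM) and Alexa 594-labeled (0.24 uM) tau K18 P301L, heparin-triggered fibrillization over 6 hr at 37 C was scored by ThT fluorescence.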
PNC inhibitor: High Content Assay for Compounds that inhibit the Assembly of the Perinucleolar Compartment | hit rate 3.1% among 140,000 | PC3M PTB-GFP, PNC prevalence imaging, 16 h; hits give low values | activity change (PNC), negative = inhibition, % at 10 µM;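 active means readout at or below -70, meaning at least 70% loss of cells showing the perinucleolar compartment, a nuclear body marking cancer cells; inconclusive means readout between -30 and a set limit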;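 further: plate controls were DMSO wells for no effect and camptothecin positive control wells for full effect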
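Compounds are pinned in duplicate onto adhered PC3M cells stably expressing GFP-tagged PTB and incubated 16 h at 37 C. Cells are then fixed, nuclei stained with Hoechst, and PNC-positive cells counted.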
TR SRC2 fluor cs: Total Fluorescence Counterscreen for Inhibitors of the Interaction of Thyroid Hormone Receptor and Steroid Receptor Coregulator 2 | TRb/SRC2 Texas Red total fluorescence interference | Potency, µM (highest dose often 106 µM), for inactives: at the highest dose fluorescence change, negative = quenching | hit rate 0.29% among 280,000; active means well fitted curve in either direction with a large enough effect; inconclusive means small, poorly fitted or top-dose-only effect; further: potency means the concentration at half of the fitted maximal effect
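Human TRβ ligand-binding domain (0.6 uM) and Texas Red SRC2 peptide (20 nM) in Tris buffer with 1 uM T3 and 5% DMSO were incubated with pinned compound for 5 hr at ambient temperature. Total fluorescence was computed as S + 2P (555/632 nm).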
Tau fluor cs: Counterscreen qHTS for Inhibitors of Tau Fibril Formation, Fluorescence Polarization | tau K18 P301L Alexa594 fluorescence, heparin fibrillization | Potency, µM (top dose mostly 57.7 µM), without a hit: at the top dose activity change, negative = decrease | hit rate 0.93% among 280,000 | AID 1463, 2008; further: potency means the concentration at half of the fitted maximal effect; nearly all actives have a fitted effect of over 55% in size
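Human tau K18 P301L (15 uM unlabeled, 0.24 uM Alexa 594-labeled) in 100 mM sodium acetate pH 7 with 20 uM heparin, 6 hr at 37 C. ThT 30 uM added, 1 hr ambient; Alexa 594 FP and total fluorescence read at 555/632 nm.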
* = called active by the depositor; ? = inconclusive; . = no result shown; ! = a repeat was not active; [ ] = dose if it differs, or a comment. Unless noted, the call rests on the fitted dose curve; in most records, active means well fitted curve in the direction sought with a large enough effect; inconclusive means small, poorly fitted or top-dose-only effect, or another doubt; inactive means no such curve, though single readings can be large; an effect the other way counts as inactive or inconclusive. Unless noted, on the % scale 0 is the no-effect control and ±100 the full control effect.

SMILES	Tau FP inhib	TRb SRC2 PPI	Tau fibril ThT	PNC inhibitor	TR SRC2 fluor cs	Tau fluor cs
CCOc1cccc(C(=O)NC2CCCCC2)c1	3%	-4%	-2%	?	-4%	7%
CCOC(=O)c1cnc(SC)nc1Oc1cccc(NS(=O)(=O)c2ccc(Cl)cc2)c1	-11%	0%	2%	-100*	-6%	-14%
O=C(Cn1[nH]c(=O)c2ccccc2c1=O)OCC(=O)N1CCCc2ccccc21	1%	1%	-5%	-97*	2%	-2%
Cc1ccc(-c2nnc(-n3nc(C)cc3C)c3ccccc23)cc1	11%	-11%	-8%	-9	2%	-1%
O=[N+]([O-])c1cccc(N/N=C/c2cccc3ccccc23)c1	-2%	-1%	?	-4	-36%	8.9µM*[quencher]
CN1CCCC(OC(=O)CCCCC(=O)OC2CCCN(C)C2)C1 (stereo not given)	3%	-3%	4%	10	-4%	-1%
C/C(=N\NC(=O)c1ccccc1O)C1C(=O)c2ccccc2C1=O	12%	0%	5µM*	?	?	?
CC1(OC(=O)CCc2ccccc2)C(=O)C=C2C=C(c3ccc(C#N)cc3)N(Cc3ccccc3)C=C2C1=O (stereo not given)	?	3%[11.2 µM]	8.9µM*!	.	0%[11.2 µM]	-3%[11.6 µM]
COC(=O)N/N=C\c1cccc(OC(=O)c2cccs2)c1	-13%	-6%	-13%	.	-1%	-16%
CCN(CC)S(=O)(=O)c1cccc(C(=O)Nc2ccc(Cl)cn2)c1	-9%	-2%	-8%	-24	-4%	-25%
COc1ccc(NC(=O)CN2C(=O)CSC(C)C2=O)cc1 (stereo not given)	-3%	0%	1%	.	0%	7%
O=C(NC(=S)N1CCN(c2ccc(Cl)cc2[N+](=O)[O-])CC1)c1cccs1	10%	5%	10%	-112*	2%	3%
O=C(CSc1ncnc2c1cnn2Cc1ccccc1)Nc1ccc2c(c1)OCCO2	-5%	2%	-4%	?	-1%	-30%
Oc1c(Cl)cc(Cl)cc1CNn1cnnc1	0%	-7%	8%	.	-5%	4%
CC1=NN(c2ccc([N+](=O)[O-])cc2)C(=O)/C1=C\N(C)C	1%	4%	13µM*	14	-4%	-24%
COn1c(C)c(C(C)=O)c2c3nonc3ccc21	?	-2%	14µM*	-23	-1%	-15%
CCOc1ccccc1C(C(=O)NCCOC)N(CCOC)C(=O)Cn1nnc2ccccc21 (stereo not given)	-8%	-2%	-5%	.	0%	-7%
O=c1ccc(=O)n(-c2ccccc2)[nH]1	3%	-9%	-1%	.	-1%	4%
Cc1cc(NS(=O)(=O)c2ccc(NC(=O)C(C(C)C)N3C(=O)c4ccccc4C3=O)cc2)nc(C)n1 (stereo not given)	7%	-18%[53 µM]	5%	-88*	2%[53 µM]	3%
O=c1c2ccccc2sn1-c1nccs1	?	3%	16µM*	.	-2%	-21%
CC(NC(=O)CCSCCC(=O)NC(C)c1ccccc1)c1ccccc1 (stereo not given)	-15%	-9%	?	?	-1%	-5%
O=C(NCCN1CCOCC1)c1ccc(=O)oc1	4%	1%	-6%	-127*	-1%	-1%
O=S(=O)(c1cccc2c(Cl)cccc12)N1CCCNCC1	?	-4%	?	.	0%	?
Cc1[nH]n(-c2ccc(Cl)cc2)c(=O)c1N=Nc1cccnc1	-7%	-5%	.	.	-3%	-3%
Cc1c(N=Nc2ccc(O)cc2)c(=O)n(-c2ccccc2)n1C	3%	0%	2%	.	-1%	-6%
SMILES	Tau FP inhib	TRb SRC2 PPI	Tau fibril ThT	PNC inhibitor	TR SRC2 fluor cs	Tau fluor cs
O=C(NNc1c2ccccc2nc2ccccc12)c1ccccc1O	-1%	4%[53 µM]	2.2µM*	6	-14%[53 µM]	6.3µM*[quencher]
Nc1[nH]n(-c2ccccc2)c(=O)c1N=Nc1ccccc1[N+](=O)[O-]	-2%	-5%	?	?	3%	?
CCOC(=O)c1nn2c(C(F)(F)F)cc(-c3ccc(C)cc3)nc2c1Cl	-5%	-10%	-5%	.	?	1%
COc1cccc2cc(-c3ccnc(=S)[nH]3)oc12	?	1%	28µM*	.	-2%	-19%
COC(=O)COc1ccc(S(=O)(=O)NCc2ccco2)cc1Cl	2%	3%	-4%	-103*	3%	0%
Cc1ccccc1N1C(N)=NC(N)=NC1(C)C	-2%	0%	-4%	35	-6%	3%
COc1ccccc1NC(=S)N(Cc1ccco1)Cc1cc2ccc(C)c(C)c2[nH]c1=O	?	-5%	-3%	-84*	7%	-7%
COc1cc(/C=C2\C(C)=C(C#N)c3nc(N)c(C#N)c(C)c32)ccc1OCC(=O)O	?	11%	14µM*	.	?	?
CC1=NN(c2ccccc2)C(=O)/C1=C\c1cc(C)n(C)c1C	?	-9%	3.5µM*	.	-1%	-13%
CC1=C(C(=O)OC(C)C)C(c2c(O)ccc3ccccc23)NC(=O)N1 (stereo not given)	6%	-2%	-14%	-13	1%	-5%
CC1(C)CC(CC(=O)NNc2nc(-c3ccccc3)cs2)C(=O)O1 (stereo not given)	5%	0%	-5%	-84*	-3%	4%
Cc1ccc2nsnc2c1S(=O)(=O)N1CCN(C(=O)C2CCCO2)CC1 (stereo not given)	3%	-16%	-5%	-17	-2%	2%
CCCNS(=O)(=O)c1ccc2nc(NC(=O)c3ccc(F)cc3)sc2c1	?	-1%	28µM*	.	-2%	-26%
O=C(Nc1ccc(F)c(F)c1)C1CCCN(S(=O)(=O)c2cccc3nonc23)C1 (stereo not given)	-7%	-4%	8%	.	1%	-11%
O=C(O)CCCCCNC(=O)CCn1nnc2ccccc2c1=O	9%	-15%	-1%	-3	-4%	5%
CCN1C(=O)N[C@@H](c2cccc(C(F)(F)F)c2)[C@H](C(C)=O)[C@H]1C	-6%[11.6 µM]	-5%[11.2 µM]	-8%[11.5 µM]	.	-3%[11.2 µM]	-13%[11.6 µM]
